Data: PubChem BioAssay (Tox21)
Several values for one entry are separate records, joined by “and”; a condition that tells them apart may be missing. Identical values can stand only once. Results filed as inconclusive are left out. Activity calls are given as the source filed them. Unless noted, calls come from the whole dose curve; as a rule, active = well fitted curve in the direction sought with a large enough effect in the repeat runs; inconclusive = weak or mixed curves; inactive = no such curve, though single readings can be large; an effect the other way counts as inactive or inconclusive.

Experiments:
[1] = qHTS assay to identify small molecule agonists of the estrogen receptor alpha (ER-alpha) signaling pathway in the presence of an antagonist - cell viability counter screen (AID 1259386);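 note: cells exposed to compounds for 22 h at 37 °C before the viability read; nearly all actives have a fitted effect of over 30% in size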; note: potency is the fitted concentration of half-maximal effect
Summary of the method: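 Viability counter screen using VM7Luc4E2 (full-length ER-alpha, four ERE-luciferase). The cells were treated with compounds alongside ICI-182,780 10.0nM for 22hr, and live-cell protease fluorescence was quantified with CellTiter-Fluor.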

[2] = biological target: Progesterone receptor (Homo sapiens) (UniProt P06401); assay: qHTS assay to identify small molecule agonists of the progesterone receptor (PR) signaling pathway (AID 1346784; calls by dose curve; note: nearly all actives have a fitted effect of over 30% in size)
Sequence of Progesterone receptor (Homo sapiens) (P06401 whole entry, looked up): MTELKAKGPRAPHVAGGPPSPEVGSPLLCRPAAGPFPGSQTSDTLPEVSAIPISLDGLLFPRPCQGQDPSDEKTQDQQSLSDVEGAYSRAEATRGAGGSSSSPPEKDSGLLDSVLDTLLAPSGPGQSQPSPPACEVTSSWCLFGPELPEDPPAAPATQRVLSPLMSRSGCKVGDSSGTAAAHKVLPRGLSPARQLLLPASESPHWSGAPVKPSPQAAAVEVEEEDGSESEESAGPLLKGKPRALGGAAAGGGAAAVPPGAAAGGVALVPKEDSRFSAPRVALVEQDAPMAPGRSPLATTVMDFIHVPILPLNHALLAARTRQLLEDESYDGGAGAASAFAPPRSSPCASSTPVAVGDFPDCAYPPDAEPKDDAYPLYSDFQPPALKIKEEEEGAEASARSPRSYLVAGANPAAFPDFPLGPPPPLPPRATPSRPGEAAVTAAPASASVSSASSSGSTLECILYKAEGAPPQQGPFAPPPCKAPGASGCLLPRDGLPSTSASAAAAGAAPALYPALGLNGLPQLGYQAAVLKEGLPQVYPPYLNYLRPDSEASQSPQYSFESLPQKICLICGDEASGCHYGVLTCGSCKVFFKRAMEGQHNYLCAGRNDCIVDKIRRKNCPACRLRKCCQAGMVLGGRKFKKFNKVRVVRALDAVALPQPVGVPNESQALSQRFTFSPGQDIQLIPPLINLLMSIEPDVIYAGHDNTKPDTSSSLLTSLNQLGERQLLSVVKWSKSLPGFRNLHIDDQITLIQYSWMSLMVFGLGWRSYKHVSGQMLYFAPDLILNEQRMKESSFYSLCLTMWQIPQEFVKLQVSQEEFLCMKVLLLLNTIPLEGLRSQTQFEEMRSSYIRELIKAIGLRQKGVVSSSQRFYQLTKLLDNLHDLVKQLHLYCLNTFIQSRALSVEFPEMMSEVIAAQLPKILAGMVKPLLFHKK
Summary of the method: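 Reporter assay, GripTite PR-UAS-bla HEK 293T cells: 16 hr exposure to DMSO-dissolved compounds at 37C, 5% CO2, in steroid-depleted (2% charcoal-stripped FBS) medium; beta-lactamase measured by FRET fluorescence.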

[3] = qHTS assay to identify small molecule antagonists of the progesterone receptor (PR) signaling pathway - cell viability counter screen (AID 1346798); note: series mostly up to about 92 µM; nearly all actives have a fitted effect of over 50% in size
Summary of the method: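 In the same plates used for the beta-lactamase readout, cell viability of compound- and R5020-treated PR-UAS-bla HEK293T cells (16 hr, 37C) was assessed by CellTiter-Glo luminescence.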

[4] = qHTS assay to identify small molecule agonists of the progesterone receptor (PR) signaling pathway - cell viability counter screen (AID 1346799; calls by dose curve; note: nearly all actives have a fitted effect of over 45% in size)
Summary of the method: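 Multiplexed viability read: CellTiter-Glo luminescence, 30 min RT, following LiveBLAzer FRET measurement on PR-UAS-bla HEK293T cells exposed to compounds 16 hr.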

[5] = qHTS assay to identify small molecule antagonists of the TGF-beta/Smad signaling pathway - cell viability counter screen (AID 1346824); note: nearly all actives have a fitted effect of over 50% in size
Summary of the method: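 Cytotoxicity counter-screen run in the same wells as the beta-lactamase Smad reporter read: CellTiter-Glo luminescence after 30 min at room temperature. HEK 293T SBE-bla cells had 5 hr compound exposure at 37 C with TGF-beta1 (0.25 ng/mL stock).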

[6] = qHTS assay to identify small molecule agonists of the TGF-beta/Smad signaling pathway - cell viability counter screen (AID 1346829); note: top concentration of the series differs between compounds; nearly all actives have a fitted effect of over 45% in size
Summary of the method: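 SBE-bla HEK 293T cells plated overnight, compound exposure 5 hr at 37 C. Viability read in the same wells by CellTiter-Glo luminescence after 30 min at room temperature, following the beta-lactamase read.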

[7] = qHTS assay to identify small molecule agonists of the TGF-beta/Smad signaling pathway (AID 1346859; active = well fitted activation curve with a large enough effect in the signal ratio in the repeat runs, not every such curve was filed as active; the % refers to the signal ratio; note: series mostly up to about 77 µM)
Summary of the method: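 Screening used HEK 293T SBE-bla cells at 4,000/well. Test agents: 5 hr, 37 C. Detection: FRET substrate, 2 hr RT, then excitation 405 nm with emissions at 460 and 530 nm.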

[8] = biological target: Thyrotropin-releasing hormone receptor (Homo sapiens) (UniProt P34981); assay: qHTS assay to identify small molecule antagonists of the thyrotropin-releasing hormone receptor (TRHR) signaling pathway (AID 1346877; active = well fitted inhibition curve with a large enough effect in the repeat runs, not every such curve was filed as active; note: series mostly up to about 51 µM)
Sequence of Thyrotropin-releasing hormone receptor (Homo sapiens) (P34981 whole entry, looked up): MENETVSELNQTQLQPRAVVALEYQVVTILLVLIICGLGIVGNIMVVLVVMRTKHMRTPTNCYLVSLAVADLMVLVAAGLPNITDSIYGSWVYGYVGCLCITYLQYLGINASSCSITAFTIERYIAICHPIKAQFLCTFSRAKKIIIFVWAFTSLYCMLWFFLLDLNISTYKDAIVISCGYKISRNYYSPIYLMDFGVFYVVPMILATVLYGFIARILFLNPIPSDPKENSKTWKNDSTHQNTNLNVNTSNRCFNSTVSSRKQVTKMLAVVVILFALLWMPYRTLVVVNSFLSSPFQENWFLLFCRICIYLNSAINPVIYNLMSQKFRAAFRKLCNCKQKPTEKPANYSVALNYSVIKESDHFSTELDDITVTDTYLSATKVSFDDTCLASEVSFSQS
Summary of the method: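 Following an 18 h incubation at 37 °C and a 2 h calcium dye load, TRHR-HEK293 cells were exposed to compound (5 min, room temperature) and challenged with TRH, 1 nM final.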

[9] = Human pregnane X receptor (PXR) small molecule agonists, qHTS cell viability counter screen (AID 1346977); note: nearly all actives have a fitted effect of over 50% in size; note: potency is the fitted concentration of half-maximal effect
Summary of the method: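 In each well, the PXR reporter HepG2 line was checked for viability: CellTiter-Fluor reagent added 23hr post-dosing, fluorescence read after 1hr incubation at 37C.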

[10] = Caspase-3/7 induction in HepG2 cells by small molecules, qHTS assay (AID 1346978); note: nearly all actives have a fitted effect of over 15% in size
Summary of the method: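 Caspase-3/7 induction was measured by Caspase-Glo 3/7 luminescence (30 min, room temperature) after a 17 hr compound exposure of wild-type HepG2 cells seeded at 2,000 per well and pre-incubated 5 hr.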

[11] = Caspase-3/7 induction in CHO-K1 cells by small molecules, qHTS cell viability counter screen (AID 1346979); note: nearly all actives have a fitted effect of over 35% in size; note: potency is the fitted concentration of half-maximal effect
Summary of the method: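 Following a 5hr settling period, CHO-K1 cells at 1,500 per well received DMSO-dissolved compounds. Cell viability was quantified 16hr later by CellTiter-Fluor fluorescence, measured after 1hr with reagent at 37C.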

[12] = Caspase-3/7 induction in CHO-K1 cells by small molecules, qHTS assay (AID 1346980); note: nearly all actives have a fitted effect of over 15% in size
Summary of the method: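 Luminescent Caspase-Glo 3/7 read (30min, room temperature) quantified apoptosis induction. Cells were wild-type CHO-K1, treated with compound for 17hr at 37 C and 5% CO2.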

[13] = Caspase-3/7 induction in HepG2 cells by small molecules, qHTS cell viability counter screen (AID 1346981); note: nearly all actives have a fitted effect of over 30% in size; note: potency is the fitted concentration of half-maximal effect
Summary of the method: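 Viability determined by CellTiter-Fluor fluorescence in HepG2 wells also used for the luminescent Caspase-Glo 3/7 read. Compounds were present for 16 hr at 37 C, 5% CO2 before reagent addition.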

[14] = biological target: Progesterone receptor (Homo sapiens) (UniProt P06401); assay: qHTS assay to identify small molecule antagonists of the progesterone receptor (PR) signaling pathway (AID 1346795; active = well fitted inhibition curve with a large enough effect in the signal ratio in the repeat runs, not every such curve was filed as active; the % refers to the signal ratio; note: potency is the fitted concentration of half-maximal effect)
Summary of the method: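 Stimulus R5020 at 1 nM final; cells HEK293T PR-UAS-bla; medium with 2% charcoal-stripped FBS; compound exposure 16 hr at 37C, 5% CO2; detection by FRET beta-lactamase substrate, 2 hr, room temperature.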

[15] = biological target: Thyrotropin-releasing hormone receptor (Homo sapiens) (UniProt P34981); assay: qHTS assay to identify small molecule agonists of the thyrotropin-releasing hormone receptor (TRHR) signaling pathway (AID 1346891; calls by dose curve; note: series mostly up to about 58 µM)
Summary of the method: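 Readout was intracellular calcium fluorescence in TRHR-Hek293 cells. Cells were incubated 18 h, dye-loaded 2 h at 37 °C, and treated with compound in agonist mode.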

[16] = biological target: Acetylcholinesterase (Homo sapiens) (UniProt P22303); assay: Acetylcholinesterase (AChE) small molecule antagonists: colormetric cell-based qHTS assay (AID 1347395; calls by dose curve; note: nearly all actives have a fitted effect of over 30% in size; note: potency is the fitted concentration of half-maximal effect)
Sequence of Acetylcholinesterase (Homo sapiens) (P22303 whole entry, looked up): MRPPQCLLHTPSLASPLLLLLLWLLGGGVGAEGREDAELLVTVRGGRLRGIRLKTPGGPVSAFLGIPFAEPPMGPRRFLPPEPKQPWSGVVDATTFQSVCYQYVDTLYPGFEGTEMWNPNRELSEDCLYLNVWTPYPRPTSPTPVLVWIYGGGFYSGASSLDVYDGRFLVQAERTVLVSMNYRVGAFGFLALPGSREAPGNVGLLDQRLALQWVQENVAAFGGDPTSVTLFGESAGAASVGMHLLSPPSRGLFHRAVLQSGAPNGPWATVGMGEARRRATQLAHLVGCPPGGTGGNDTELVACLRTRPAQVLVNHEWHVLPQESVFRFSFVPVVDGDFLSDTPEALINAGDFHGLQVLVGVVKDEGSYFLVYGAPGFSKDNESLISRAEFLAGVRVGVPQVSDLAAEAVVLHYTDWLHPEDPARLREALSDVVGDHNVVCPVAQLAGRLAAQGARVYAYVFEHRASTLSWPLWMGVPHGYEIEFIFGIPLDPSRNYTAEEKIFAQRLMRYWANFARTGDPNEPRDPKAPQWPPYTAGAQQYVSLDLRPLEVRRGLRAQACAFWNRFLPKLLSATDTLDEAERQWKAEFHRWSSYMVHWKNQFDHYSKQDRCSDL
Summary of the method: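 After overnight attachment at 37 C, SH-SY5Y cells get 30 min compound exposure; detection cocktail (acetylthiocholine, DTNB) then incubates 90 min at 37 C, and absorbance reflects AChE-generated thiocholine.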

[17] = biological target: Acetylcholinesterase (Homo sapiens) (UniProt P22303); assay: Acetylcholinesterase (AChE) small molecule antagonists: enzyme-based qHTS assay (AID 1347397; calls by dose curve; note: nearly all actives have a fitted effect of over 55% in size; note: potency is the fitted concentration of half-maximal effect); details: Potency: AChE enzyme activity inhibition
Summary of the method: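 Absorbance-based detection of thiocholine with DTNB served as the read-out. Recombinant human AChE was exposed to compound for 30 min at RT before a 10 min RT incubation with acetylthiocholine.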

[18] = biological target: Nuclear receptor subfamily 1 group I member 2 (Homo sapiens) (UniProt O75469); assay: Human pregnane X receptor (PXR) small molecule agonists, qHTS assay (AID 1346982); note: nearly all actives have a fitted effect of over 35% in size; note: potency is the fitted concentration of half-maximal effect
Sequence of Nuclear receptor subfamily 1 group I member 2 (Homo sapiens) (O75469 whole entry, looked up): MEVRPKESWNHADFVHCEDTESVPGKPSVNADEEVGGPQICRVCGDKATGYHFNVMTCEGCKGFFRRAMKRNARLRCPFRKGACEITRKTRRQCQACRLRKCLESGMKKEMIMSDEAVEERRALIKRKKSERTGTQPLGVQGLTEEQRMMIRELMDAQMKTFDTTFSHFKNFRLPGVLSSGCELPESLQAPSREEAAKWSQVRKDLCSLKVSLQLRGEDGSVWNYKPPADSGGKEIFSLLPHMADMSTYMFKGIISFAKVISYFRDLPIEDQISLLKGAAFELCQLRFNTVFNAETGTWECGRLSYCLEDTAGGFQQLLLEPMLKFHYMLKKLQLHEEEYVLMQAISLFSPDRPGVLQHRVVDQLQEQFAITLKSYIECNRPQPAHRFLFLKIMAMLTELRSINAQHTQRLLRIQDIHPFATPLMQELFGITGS
Summary of the method: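 Compound-induced hPXR transactivation of a CYP3A4 luciferase reporter was scored in HepG2 PXR-Luc cells over 24 hr at 37 C, 5% CO2, by luminescence.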

[19] = biological target: Nuclear receptor subfamily 1 group I member 2 (Rattus norvegicus) (UniProt Q9R1A7); assay: Rat pregnane X receptor (rPXR) activation by small molecules, qHTS assay (AID 1346983); details: rPXR luciferase reporter cells, One-Glo luminescence, 24 h; max activation: hits give high values; note: nearly all actives have a fitted effect of over 20% in size
Sequence of Nuclear receptor subfamily 1 group I member 2 (Rattus norvegicus) (Q9R1A7 whole entry, looked up): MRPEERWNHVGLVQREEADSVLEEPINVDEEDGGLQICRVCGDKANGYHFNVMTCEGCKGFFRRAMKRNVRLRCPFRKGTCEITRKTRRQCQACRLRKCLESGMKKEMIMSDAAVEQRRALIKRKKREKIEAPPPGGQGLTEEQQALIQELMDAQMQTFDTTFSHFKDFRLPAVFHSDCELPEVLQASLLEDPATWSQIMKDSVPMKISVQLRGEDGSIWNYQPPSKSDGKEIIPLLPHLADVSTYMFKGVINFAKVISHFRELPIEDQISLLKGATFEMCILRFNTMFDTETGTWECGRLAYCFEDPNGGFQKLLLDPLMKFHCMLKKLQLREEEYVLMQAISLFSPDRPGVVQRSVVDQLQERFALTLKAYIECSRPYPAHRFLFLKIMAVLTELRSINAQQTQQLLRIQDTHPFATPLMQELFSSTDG
Summary of the method: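 Luminescent readout (One-Glo luciferase, 30 min room temperature) followed 24 hr compound treatment at 37 C of rPXR cells plated 2,000 per well and preincubated 5hr; qHTS format with compounds delivered in DMSO.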

[20] = biological target: Nuclear receptor subfamily 1 group I member 2 (Homo sapiens) (UniProt O75469); assay: CYP3A4 induction through human pregnane X receptor (PXR) by small molecules, qHTS assay (AID 1346984); note: nearly all actives have a fitted effect of over 40% in size
Summary of the method: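 Readings come from a luciferase reporter: DPX-2 cells, which are HepG2 cotransfected with PXR and a CYP3A4-promoter construct, were exposed to test compounds for 24 h at 37C before One-Glo detection.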
% is set by controls: 0 for no effect and ±100 for the full control effect.

CCCCCC[N+](=O)[O-]
inactive: Potency [1] | Potency [2] | Potency [3] | Potency [4] | Potency [5] | Potency [6] | outcome [7] | Potency [8] | Potency [9] | Potency [10] | Potency [11] | Potency [12] | Potency [13]

N#CCC#N
inactive: Potency [1] | Potency [2] | Potency [14] | Potency [4] | Potency [5] | Potency [6] | outcome [7] | Potency [8] | Potency [15] | Potency [10] | Potency [12] | Potency [16] | Potency [17]
active: Potency [11] 30.6 µM

CCOP(=O)(OCC)SCCSCC
active: Potency [18] 58.3 µM | Potency [16] 3.4 µM and 7.96 µM | Potency [17] 7.61 µM and 20 µM
inactive: Potency [1] | Potency [2] | Potency [3] | Potency [4] | Potency [5] | Potency [6] | outcome [7] | Potency [8] | Potency [9] | Potency [11] | Potency [12] | Potency [13]

COP(=S)(OC)Oc1ccc([N+](=O)[O-])cc1Cl
inactive: Potency [2] | Potency [14] | Potency [4] | Potency [5] | outcome [7] | Potency [8] | Potency [15] | Potency [12] | Potency [18] | Potency [16] | Potency [17]
active: Potency [1] 48.6 µM | Potency [9] 34.4 µM | Potency [11] 68.6 µM | Potency [13] 61.1 µM

Cc1ccc(N)cc1C
inactive: Potency [1] | Potency [2] | Potency [3] | Potency [4] | Potency [5] | Potency [6] | outcome [7] | Potency [8] | Potency [15] | Potency [9] | Potency [10] | Potency [11] | Potency [12] | Potency [13] | Potency [16] | Potency [17]
active: Potency [18] 49 µM

COCC(C)N(C(=O)CCl)c1c(C)csc1C (stereo not given)
inactive: Potency [1] | Potency [2] | Potency [5] | Potency [6] | outcome [7] | Potency [8] | Potency [15] | Potency [9] | Potency [10] | Potency [13] | Potency [18] | max activation [19] -3.61% | Potency [20] | Potency [16] | Potency [17]
active: Potency [14] 54.5 µM

CC(C)=CCOc1c2occc2cc2ccc(=O)oc12
inactive: Potency [1] | Potency [2] | Potency [3] | Potency [4] | Potency [5] | Potency [6] | outcome [7] | Potency [15] | Potency [9] | Potency [10] | Potency [11] | Potency [12] | Potency [13] | Potency [18] | Potency [16] | Potency [17]

CCCCC(CC)COP(=O)(Oc1ccccc1)Oc1ccccc1 (stereo not given)
active: Potency [18] 7.7 µM
inactive: Potency [1] | Potency [2] | Potency [3] | Potency [4] | Potency [5] | Potency [6] | outcome [7] | Potency [8] | Potency [9] | Potency [10] | Potency [11] | Potency [12] | Potency [13] | Potency [16] | Potency [17]

Nc1ccc([N+](=O)[O-])cc1[N+](=O)[O-]
inactive: Potency [2] | Potency [3] | Potency [4] | Potency [5] | Potency [6] | outcome [7] | Potency [8] | Potency [15] | Potency [18] | Potency [16] | Potency [17]
active: Potency [1] 53.1 µM | Potency [11] 47.3 µM | Potency [13] 47.3 µM

CCO[C@H]1O[C@@H]2OC3(C)CC[C@H]4[C@H](C)CC[C@@H]([C@H]1C)[C@@]24OO3
inactive: Potency [1] | Potency [2] | Potency [3] | Potency [4] | Potency [5] | Potency [6] | outcome [7] | Potency [8] | Potency [9] | Potency [10] | Potency [12] | Potency [13] | Potency [18] | Potency [16] | Potency [17]
active: Potency [11] 0.266 µM

CC1(C)CCC(Cc2ccc(Cl)cc2)C1(O)Cn1cncn1 (stereo not given)
active: Potency [14] 4.33 µM | Potency [11] 68.6 µM | Potency [18] 9.69 µM
inactive: Potency [1] | Potency [2] | Potency [4] | Potency [5] | Potency [6] | outcome [7] | Potency [15] | Potency [10] | Potency [12] | Potency [16] | Potency [17]

O=C(CBr)Nc1ccc(Cl)cc1C(=O)c1ccccc1F
inactive: Potency [1] | Potency [2] | Potency [3] | Potency [4] | Potency [5] | Potency [6] | outcome [7] | Potency [8] | Potency [15] | Potency [9] | Potency [10] | Potency [11] | Potency [12] | Potency [13] | Potency [16] | Potency [17]

CCCCc1c(C)nc(NCC)nc1OS(=O)(=O)N(C)C
active: Potency [1] 48.6 µM | Potency [14] 27.3 µM | Potency [9] 61.1 µM | Potency [11] 61.1 µM | Potency [13] 61.1 µM | Potency [18] 9.69 µM
inactive: Potency [2] | Potency [5] | Potency [6] | outcome [7] | Potency [8] | Potency [15] | Potency [12] | Potency [16] | Potency [17]

O=S1(=O)OC(c2cc(Br)c(O)c(Br)c2)(c2cc(Br)c(O)c(Br)c2)c2ccccc21
active: Potency [1] 22.3 µM | Potency [9] 12.5 µM | Potency [11] 25 µM | Potency [13] 25 µM
inactive: Potency [2] | Potency [14] | Potency [5] | outcome [7] | Potency [15] | Potency [12] | Potency [18] | Potency [16] | Potency [17]
